# Bioassay records deposited in PubChem by Buhrlage Lab, Dana-Farber Cancer Institute and Novartis Institutes for BioMedical Research (Cambridge, Mass).
# USP10 block = inhibitors of human USP10 deubiquitinase; Ubiquitin carboxyl-terminal hydrolase 10 (Homo sapiens), Q14694; purified USP10, Ub-rhodamine fluorescence, 60 min; inhibition, % at 20 µM; 47,000 tested, 1.1% active; AID 1645856, 2021
# USP28 block = inhibitors of human USP28 deubiquitinase; 47,000 tested, 3% active; AID 1645857, 2021; Ubiquitin carboxyl-terminal hydrolase 28 (Homo sapiens), Q96RU2; inhibition, % at 25 µM; purified USP28, Ub-rhodamine cleavage fluorescence, 30 min
# USP17 inh = inhibitors of human USP17 deubiquitinase; 47,000 tested, 6.5% active; inhibition, % at 50 µM; purified USP17, Ub-rhodamine cleavage fluorescence, 3 h; Ubiquitin carboxyl-terminal hydrolase 17-like protein 5 (Homo sapiens), A8MUK1
# Target sequence (A8MUK1 whole entry, looked up): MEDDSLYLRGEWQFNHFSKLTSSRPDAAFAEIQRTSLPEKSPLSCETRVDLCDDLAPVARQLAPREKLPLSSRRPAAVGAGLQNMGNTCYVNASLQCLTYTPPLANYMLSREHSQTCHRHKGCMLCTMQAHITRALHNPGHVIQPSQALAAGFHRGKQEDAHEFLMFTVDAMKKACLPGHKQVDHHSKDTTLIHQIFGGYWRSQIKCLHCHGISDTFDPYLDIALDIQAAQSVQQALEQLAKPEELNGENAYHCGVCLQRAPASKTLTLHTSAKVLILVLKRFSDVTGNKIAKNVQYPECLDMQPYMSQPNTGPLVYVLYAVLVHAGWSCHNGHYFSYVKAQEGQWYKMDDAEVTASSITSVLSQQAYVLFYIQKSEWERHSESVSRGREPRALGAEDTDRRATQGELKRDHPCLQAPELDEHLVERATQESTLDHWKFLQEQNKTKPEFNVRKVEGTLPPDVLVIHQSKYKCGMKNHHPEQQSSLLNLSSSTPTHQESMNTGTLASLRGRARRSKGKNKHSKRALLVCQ
# USP8 inh = inhibitors of human USP8 deubiquitinase; Ubiquitin carboxyl-terminal hydrolase 8 (Homo sapiens), P40818; purified USP8, Ub-rhodamine cleavage fluorescence, 30 min; 47,000 tested, 4.2% active; inhibition, % at 20 µM; AID 1645853, 2021
# USP30 block = inhibitors of human USP30 deubiquitinase; 47,000 tested, 5.3% active; inhibition, % at 25 µM; Ubiquitin carboxyl-terminal hydrolase 30 (Homo sapiens), Q70CQ3; purified USP30, Ub-rhodamine cleavage fluorescence
# An asterisk follows results filed as active; i = inactive. Most compounds without a hit are left out; they make up all but 14% or so of the library. Rule as the data show it: active = inhibition above about 30%; inactive = the rest.
SMILES,USP10 block,USP28 block,USP17 inh,USP8 inh,USP30 block
CCOC(=O)c1ccc(NC(=O)Cn2c3ncccc3c(=O)n2-c2ccc(C)cc2)cc1,-1,-14,-12,6,-38
COc1ccc(NC(=O)CCN2C(=O)[C@@H]3Cc4ccccc4CN3C2=O)cc1,1,-1,-2,-21,5
Cc1ccc2c(c1)c(=O)c(C(=O)c1ccccc1)cn2CC(=O)Nc1ccc2c(c1)OCCO2,26,-5,62*,30,-5
CC(CNC(=O)Cn1c(=O)c2cccn2c2ccccc21)c1ccccc1 (configuration not stated),10,14,17,27,32*
CN1C(=O)COc2cc(-c3noc(C(=O)NCC4CCCO4)n3)ccc21 (configuration not stated),-2,-4,-3,-2,8
COc1ccc2c(C)c(CCC(=O)N3CCN(c4ccccc4F)CC3)c(=O)oc2c1,0,24,13,9,25
CC(=O)Nc1ccc(NC(=O)C2(c3ccc(Cl)cc3)CCC2)cc1,1,-1,45*,-1,16
CCOC(=O)C1CCN(Cc2cc(=O)oc3cc(O)c(O)cc23)CC1,34*,85*,85*,91*,52*
CN(C)C(=O)[C@@H]1C[C@@H]2CN(C(=O)C3CCOCC3)CCN2[C@@]12C(=O)Nc1ccccc12,0,-5,0,6,-1
C=C1C=C(C)n2nc(CC(=O)NCCc3c[nH]c4ccc(F)cc34)nc2N1,0,5,-4,0,-11
O=C(Nc1ccccc1N1CCOCC1)Nc1cccc2ccccc12,2,-10,19,27,-6
Cc1cccc(NC(=O)Cn2c(-n3nc(C)cc3C)nc3c(c2=O)CCC3)c1,0,0,37*,-17,2
Cc1cccc(OCCn2c(CCNC(=O)C3CCCCC3)nc3ccccc32)c1,32*,11,42*,48*,79*
COc1ccc(NC(=O)Cn2cc(C(=O)c3ccc(C)cc3)c(=O)c3ccccc32)cc1,38*,41*,85*,49*,49*
Cc1nc(-c2ccc(C(=O)Nc3ccc(F)cc3)cc2)cs1,24,21,19,65*,33*
CNc1nc2c(c(=O)n1C)CN(C(=O)Nc1ccc(C(C)(C)C)cc1)CC2,1,0,-19,-4,-1
Cc1c(C(=O)Nc2ccc(F)cc2)nnn1-c1cccc(F)c1,4,10,29,21,37*
COc1cnc(CSc2ccc(F)cc2)cc1OCC(=O)Nc1ccccc1F,17,7,41*,13,43*
Cc1cccc(C)c1NC(=O)Cn1cc(-c2ccccc2)c2ncn(C3CC3)c(=O)c21,-3,-9,-32,-32,-186
CC(C)NC(=O)C1CCN(c2ccc(SCC(=O)Nc3ccccc3Cl)nn2)CC1,1,0,5,0,34*
O=C(Nc1ccc2[nH]c(=O)[nH]c2c1)c1cc2ccccc2o1,12,-9,43*,42*,-89
O=C(Nc1cc(-c2cccnc2)no1)c1ccc2c(c1)OCO2,-6,18,7,11,9
Cc1ccc(C(=O)Nc2c(C(=O)N3CCN(c4ccccc4)CC3)[nH]c3ccccc23)cc1,4,13,34*,0,0
CC(Nc1ccccc1N1CCOCC1)C(=O)Nc1cc(C(F)(F)F)ccc1N1CCOCC1 (configuration not stated),3,3,9,16,8
O=C(Cn1c(=O)n(CCc2ccccc2)c(=O)c2cccnc21)Nc1ccccc1C(F)(F)F,16,0,0,0,-2
SMILES,USP10 block,USP28 block,USP17 inh,USP8 inh,USP30 block
COc1ccccc1[C@]1(C(=O)N2CCOCC2)C[C@H]1COc1ccccc1,-1,8,1,1,18
O=C(Nc1ccc(F)cc1)Nc1cccnc1,-1,1,0,1,-1
O=C(CN1C(=O)COc2cc(Cl)ccc21)NC1CC1,-2,-2,2,-1,1
O=C(Nc1ccc(N2CCN(C3CCCC3)C2=O)nc1)c1ccccc1F,-4,-18,25,-4,-84
COc1cc(-c2c(NC(=O)c3ccc([N+](=O)[O-])cc3)n(C)c3ccccc3c2=O)cc(OC)c1OC,1,12,22,-37,31*
COc1cccc(CNC(=O)CCc2nnc3c(=O)n(-c4cccc(F)c4)ccn23)c1,-2,-2,9,-19,5
O=C(N[C@@H]1CC[C@@H](Oc2cccc(F)c2)[C@H](O)[C@H]1O)C1CCOCC1,0,4,1,7,3
CCN1C(SCC(=O)Nc2ccccc2Cl)=NS(=O)(=O)c2ccccc21,0,-2,-32,-131,8
Cc1nnc(SCC(=O)Nc2ccc(Cl)c(Cl)c2)c2ccccc12,1,-9,-17,4,-13
CCC1=N[C@@]2(CC[C@@H]3CN(C(=O)NC4CCCC4)C[C@@H]32)C(=O)N1CC1CC1,-1,4,0,11,20
N#Cc1c(N2CCOCC2)nc(N)c2c(N)nc3c(c12)CC(c1ccccc1)O3 (configuration not stated),-7,-57,-51,-14,-222
O=C1C(NS(=O)(=O)Cc2cccc(F)c2)CCN1c1ccccc1 (configuration not stated),4,19,44*,9,34*
CCC(=O)c1ccc(OCC(=O)Nc2ccc(C#N)cc2)cc1,3,4,47*,-6,-11
O=C(NCc1cccnc1)c1cnn2c(C(F)(F)F)cc(-c3ccc(F)cc3)nc12,0,-1,36*,-1,56*
Cc1cccc(NC(=O)Cn2cccc(S(=O)(=O)N3CCCC3)c2=O)c1,-5,4,-5,-5,-12
Cc1cccc(-c2nc(NC(=O)COc3ccc(F)cc3)no2)c1,15,61*,71*,83*,68*
COc1ccc(C2C(C(=O)NCc3ccccc3)=C(C)Nc3ncnn32)cc1 (configuration not stated),1,-8,-15,0,-5
Cc1cccc(C(=O)N2CCc3cc(-c4nc(NC(=O)CN5CCc6ccccc6C5)sc4C)ccc32)c1,3,20,66*,79*,12
OCc1ccc(CN2CC[C@H](c3nnc(-c4ccncc4)o3)C2)o1,-3,-2,-9,7,-7
O=C1CC(C(=O)Nc2ccccc2F)n2nc(-c3ccccc3)cc2N1 (configuration not stated),16,56*,78*,39*,15
COc1ccc(-c2ocnc2C(=O)Nc2cccc(Cl)c2C)cc1OC,-2,0,28,-23,58*
O=C(CN1CCc2[nH]c3c(F)c(Cl)ccc3c(=O)c2C1)NCc1ccc2c(c1)OCO2,-3,7,46*,0,32*
O=C(Cn1cnc2ccccc2c1=O)NC1CCCC1,-2,-3,-1,-5,-8
CCOc1ccc(N(CC(=O)NCc2ccccn2)S(=O)(=O)c2ccc(SC)cc2)cc1,-3,6,-4,-3,0
CC(NC(=O)C1CCN(S(C)(=O)=O)c2ccccc2O1)c1ccccc1 (configuration not stated),4,10,12,17,33*
O=c1[nH][nH]c(=O)c2n[nH]nc12,-4,21,14,92*,-35
